The results in this text go back to the supplement of paper PMC6555819.

The first test has as its system RXRa homodimer (NR concentration 180 nM). In words: PBM binding z-score (relative to random genomic background probes); higher = stronger binding; sequences stand for … in GC…GCGATTGACAGCGTAGAATGAAGG
The method in brief:
(§1)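 Antibodies against each partner of ligand-free nuclear receptor dimers (one per run) detected binding on custom Agilent 4×180K protein-binding microarrays after 1 h incubation. The double-stranded probes had 34-nt variable regions carrying direct-repeat seeds, single-nucleotide variants, half-site ablations and random human genomic background sequences. Binding z-scores, from regression-normalized fluorescence, use the random background probes as reference.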
Consider GATACAGGGTCAGGTAGAGGCCAGAGTATGGAAA, for which the PBM binding z-score came out at 4.13.
On the same count and under the same terms, to TTACCAAGGTGAGCTGAGGTCCTTGATCCAACTC belongs 0.399; to AGAACGAGGGCAATGAGTTGAGAGCACGGGTGGC, 0.838.
As to ATCGATAGGTCGTGAGGTGAGTATACAGAAAGGC, the PBM binding z-score was 2.15.
Sequence GATACAGGGTCAAGGCAAGAGTACGCGTATTGAT yielded a PBM binding z-score of 6.28.
In turn, TCTAGTTGGTCACGCAGGTCACACACGACGGGTA displayed a PBM binding z-score of 3.08.
The same measure, in the same setting: to CTCGAAAGGTCGTGCTCAGGTGACTATACCAAAC belongs 4.78; to CATACTGGGCCAAAGGTCATTGATTCCAATGCTC, 6.78; to TCGAGTAGGTTACCAATAGGGCATTCAGCTTTCT, 0.749.
The same measure, in the same setting: next, CGTCCAAGGTCAAGGTCAGTGATAGAGACTCGAA: 6.55; ATATGTAGGATACATCCGGGTCATTCAGGCTATG: 1.95.
Same read-out and setting: next, TCTAGTTGGTCAAGGAGGTCACACACGACGGGTA: 4.27.
Take GCATATACGTAATACAAGGTGAAAGTCCGATTGT: the PBM binding z-score stood at 0.528.
In turn, ACTAGTTGGACAGCTGAGGTCACACACAATTCGG yielded a PBM binding z-score of 3.85.
CCTAGTTGGTCAAGGTCACACGCGCTATAGGTAC displayed a PBM binding z-score of 4.7.
On the same count and under the same terms, next, ATATGTAGGTTACGGGTCATTCAGGTTGGTTCGC: 4.31; ATCGAAAGCTCGTGAGGTGAGTATACAGAAAGGC: -0.0851.
The same measure, in the same setting: to CCTATTAGTTGACCATCAGGGCAACCGAAGCTCG belongs 0.205.
The sequence TCGAGTAGGTGAGTCGGGGCATTCAGCCAACATA came in with a PBM binding z-score of -0.201.
On the same count and under the same terms, to ACTAGTTGGTCAGCTGAGCTCACACACAATTCGG belongs -0.234.
The same measure, in the same setting: next, TCTTGTAGATCAAAGGGTAAGAAAGCCGAAGCCT: 0.585; TATACAGGGTCAAAGGCCAGAATACGAATGTCGA: 6.99; TCTCGGAGGACATGAAGGTCAGAGCTTTCCAGAG: 1.44.
Still for that read-out and setting: next, TTACCAAGGTGAAGGTCGTTGAGCCCTCTGTAGA: 1.59; TCTGCTAGGTCAGTTGGTCAGCTATCGAGCTGCC: 0.914.
Take ACTAGCAGGCGAAGGGTCACTCAAGATTAGTCCG: the PBM binding z-score stood at 3.49.
In turn, ATATGTAGGCTATCGGGTCATTCAGTTTGCGCAT showed a PBM binding z-score of 2.08.
The same measure, in the same setting: next, ATATGTACGTTACATCCGGGTCATTCAGGCTATG: 2.07.
In the case of CCTGCTAGGTCAATGGTCAGCGAAAGCAGCTCGC, the PBM binding z-score was determined as 2.11.
Still for that read-out and setting: to TCTTGGAGATCAACAGGAGGTTAAGAAAGATCGA belongs 1.3.
Sequence TCTTGTAGATCAACAGGAAGTTAAGAAAGATCGA gave a PBM binding z-score of -0.0187.
In turn, TAGCCTAGGTCATGGACCAGTATACCACGCGAAC yielded a PBM binding z-score of 3.56.
As to TCTCGGAGGACACGAAAGGTCCGAGCTCGACATC, the PBM binding z-score turned out to be 0.384.
On to TCTTGTAGATGAACAGGAGGTTAAGAAAGATCGA, for which the PBM binding z-score was 0.784.
On the same count and under the same terms, next, CCTAGTTGGTCAGAAGGTCACACACCGGATATGA: 4.4.
Same read-out and setting: next, CCTTACGGGACACTGACAGGTTATAGCATTTGGA: 0.341; GATTCAGGGTCAAGGCCAGAGTACGCGTATTGAT: 7.1; TTGCCTAGGTCAGATCGGGCCAGTATACGCTATA: 1.51.
The sequence TTACCAAGGTGAGCTGAGGTCGTTGACCCAACTC yielded a PBM binding z-score of 2.03.

The test system of the next test is THRa:RXRa (NR concentration 90 nM, RXRa partner concentration 90 nM). The description is as above. Put shortly:
as §1
Turning to GATACAGGGTCAGGTAGAGGCCAGAGTATGGAAA, the PBM binding z-score worked out at 3.18.
The sequence TTACCAAGGTGAGCTGAGGTCCTTGATCCAACTC registered a PBM binding z-score of 3.79.
Same read-out and setting: to AGAACGAGGGCAATGAGTTGAGAGCACGGGTGGC belongs 1.1; to ATCGATAGGTCGTGAGGTGAGTATACAGAAAGGC, 2.47; to GATACAGGGTCAAGGCAAGAGTACGCGTATTGAT, 3.72.
Still for that read-out and setting: next, TCTAGTTGGTCACGCAGGTCACACACGACGGGTA: 2.92.
The same measure, in the same setting: next, CTCGAAAGGTCGTGCTCAGGTGACTATACCAAAC: 4.26.
On to CATACTGGGCCAAAGGTCATTGATTCCAATGCTC, for which the PBM binding z-score was 3.47.
TCGAGTAGGTTACCAATAGGGCATTCAGCTTTCT: the PBM binding z-score was 0.215.
CGTCCAAGGTCAAGGTCAGTGATAGAGACTCGAA registered a PBM binding z-score of 4.48.
Take ATATGTAGGATACATCCGGGTCATTCAGGCTATG: the PBM binding z-score was found to be 2.99.
On the same count and under the same terms, to TCTAGTTGGTCAAGGAGGTCACACACGACGGGTA belongs 3.57; to GCATATACGTAATACAAGGTGAAAGTCCGATTGT, 2.44.
For the sequence ACTAGTTGGACAGCTGAGGTCACACACAATTCGG, the PBM binding z-score worked out at 4.57.
CCTAGTTGGTCAAGGTCACACGCGCTATAGGTAC returned a PBM binding z-score of 4.17.
ATATGTAGGTTACGGGTCATTCAGGTTGGTTCGC came in with a PBM binding z-score of 3.15.
ATCGAAAGCTCGTGAGGTGAGTATACAGAAAGGC yielded a PBM binding z-score of 1.52.
On the same count and under the same terms, to CCTATTAGTTGACCATCAGGGCAACCGAAGCTCG belongs 1.19.
The same measure, in the same setting: next, TCGAGTAGGTGAGTCGGGGCATTCAGCCAACATA: 0.829; ACTAGTTGGTCAGCTGAGCTCACACACAATTCGG: 0.0887.
Sequence TCTTGTAGATCAAAGGGTAAGAAAGCCGAAGCCT had a PBM binding z-score of -0.022.
Still for that read-out and setting: to TATACAGGGTCAAAGGCCAGAATACGAATGTCGA belongs 3.41; to TCTCGGAGGACATGAAGGTCAGAGCTTTCCAGAG, 2.28.
Same read-out and setting: to TTACCAAGGTGAAGGTCGTTGAGCCCTCTGTAGA belongs 2.14.
Same read-out and setting: next, TCTGCTAGGTCAGTTGGTCAGCTATCGAGCTGCC: 1.2.
Sequence ACTAGCAGGCGAAGGGTCACTCAAGATTAGTCCG returned a PBM binding z-score of 2.32.
Still for that read-out and setting: to ATATGTAGGCTATCGGGTCATTCAGTTTGCGCAT belongs 2.91; to ATATGTACGTTACATCCGGGTCATTCAGGCTATG, 3.14; to CCTGCTAGGTCAATGGTCAGCGAAAGCAGCTCGC, 2.32.
On the same count and under the same terms, next, TCTTGGAGATCAACAGGAGGTTAAGAAAGATCGA: 1.14.
With TCTTGTAGATCAACAGGAAGTTAAGAAAGATCGA, the PBM binding z-score is -0.307.
TAGCCTAGGTCATGGACCAGTATACCACGCGAAC gave a PBM binding z-score of 3.18.
Still for that read-out and setting: to TCTCGGAGGACACGAAAGGTCCGAGCTCGACATC belongs 1.62.
Sequence TCTTGTAGATGAACAGGAGGTTAAGAAAGATCGA showed a PBM binding z-score of 0.65.
For the sequence CCTAGTTGGTCAGAAGGTCACACACCGGATATGA, the PBM binding z-score was 3.12.
Sequence CCTTACGGGACACTGACAGGTTATAGCATTTGGA displayed a PBM binding z-score of 0.178.
In turn, GATTCAGGGTCAAGGCCAGAGTACGCGTATTGAT came in with a PBM binding z-score of 3.87.
The same measure, in the same setting: next, TTGCCTAGGTCAGATCGGGCCAGTATACGCTATA: 3.9; TTACCAAGGTGAGCTGAGGTCGTTGACCCAACTC: 4.79.
